From PubChem BioAssay (Tox21)
Values joined by “and” are separate entries in the source; they are usually repeats but may differ in a detail not shown here. Equal values may be shown once. Results filed as inconclusive are left out. The source holds several records for some structures; these can differ, active in one and inactive in another. Active and inactive are the calls of the source. Unless noted, calls follow the shape of the full dose curve.

Legend:
[1] = Nuclear factor erythroid 2-related factor 2/antioxidant responsive element (Nrf2/ARE) small molecule agonists: qHTS cell viability counter screen in human keratinocytes (AID 1919968; active = well fitted curve in the direction sought with a large enough effect in the repeat runs; an effect the other way counts as inactive or inconclusive; also: nearly all actives have a fitted effect of over 55% in size; also: potency is read from the fitted curve at half-maximal effect)
Outline: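 Viability counter-screen: KeratinoSens reporter cells, DMSO-delivered compounds, 23 h at 37 C, CellTiter-Fluor fluorescence.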

[2] = molecular target: Gonadotropin-releasing hormone receptor (Homo sapiens) (UniProt P30968); experiment: Human gonadotropin-releasing hormone receptor (GnRHR) small molecule agonists, calcium flux assay in GnRHR-HEK293 cells (AID 1920063); also: nearly all actives have a fitted effect of over 35% in size
Sequence of Gonadotropin-releasing hormone receptor (Homo sapiens) (P30968 whole entry, looked up): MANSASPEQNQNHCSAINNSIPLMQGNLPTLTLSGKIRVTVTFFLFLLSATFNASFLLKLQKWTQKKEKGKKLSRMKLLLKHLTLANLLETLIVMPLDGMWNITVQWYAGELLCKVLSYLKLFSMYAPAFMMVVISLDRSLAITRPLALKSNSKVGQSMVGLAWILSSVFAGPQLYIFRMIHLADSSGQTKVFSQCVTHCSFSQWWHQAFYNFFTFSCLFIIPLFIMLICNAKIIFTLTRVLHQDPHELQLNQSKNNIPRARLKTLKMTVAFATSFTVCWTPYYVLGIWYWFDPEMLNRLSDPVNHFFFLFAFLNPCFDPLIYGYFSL
Outline: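 Tox21-format agonist screen using human GnRHR-expressing HEK293 cells and a fluorescent calcium dye; kinetic 3-min fluorescence reading after compound addition, 15-point concentration series run in triplicate.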

[3] = molecular target: KiSS-1 receptor (Homo sapiens) (UniProt Q969F8); experiment: Human kisspeptin (KISS1R) small molecule agonists, calcium flux assay in KISS1R-HEK293 cells (AID 1920064; active = well fitted curve in the direction sought with a large enough effect in the repeat runs; an effect the other way counts as inactive or inconclusive)
Sequence of KiSS-1 receptor (Homo sapiens) (Q969F8 whole entry, looked up): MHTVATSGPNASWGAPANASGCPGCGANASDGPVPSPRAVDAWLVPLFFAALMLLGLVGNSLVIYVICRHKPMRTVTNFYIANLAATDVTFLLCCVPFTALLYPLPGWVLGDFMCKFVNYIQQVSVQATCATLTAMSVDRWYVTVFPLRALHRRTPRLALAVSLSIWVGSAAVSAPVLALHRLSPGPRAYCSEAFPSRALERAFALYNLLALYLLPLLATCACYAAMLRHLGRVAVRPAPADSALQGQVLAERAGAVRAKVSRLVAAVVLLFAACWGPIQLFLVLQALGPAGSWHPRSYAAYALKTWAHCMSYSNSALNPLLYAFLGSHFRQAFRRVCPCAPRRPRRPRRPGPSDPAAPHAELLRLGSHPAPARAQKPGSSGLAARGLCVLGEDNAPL
Outline: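 Intracellular calcium mobilization in KISS1R-HEK293 cells was recorded by fluorescence (Ex/Em 480/540) for 3 min following compound addition to cells pre-loaded 1 h with calcium dye.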

[4] = G protein-coupled receptor (GPCR) small molecule agonists, calcium flux assay: HEK293 wild type cell line counter screen (AID 1920065)
Outline: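 In this agonist-mode screen, ATP is the positive control and DMSO the vehicle. Cells grow 18 h before a 1 h dye incubation at 37 C; signal is taken at Ex/Em 480/540 over 3 min.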

[5] = p53 small molecule agonists, cell-based qHTS assay with human liver microsomes (AID 1963577);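 also: p53 response element beta-lactamase reporter cells with liver microsomes plus NADPH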
Outline: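 p53RE-bla cells; 5 h settle, 37 C/5% CO2; cpd + HLM 0.5 mg/mL + NADPH 0.5 mg/mL (final); 16 h 37 C; LiveBLAzer 2 h RT dark; fluorescence readout.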

[6] = p53 small molecule agonists, cell-based qHTS assay with rat liver microsomes (AID 1963578)
Outline: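 Rat liver microsome activation: microsomes 0.5 mg/mL, NADPH 0.5 mg/mL final; p53RE-bla cells, 16 h 37 C; LiveBLAzer readout, 2 h RT dark.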

[7] = p53 small molecule agonists, cell-based qHTS assay with human liver microsomes: qHTS cell viability counter screen (AID 1963579); also: nearly all actives have a fitted effect of over 45% in size; also: potency is read from the fitted curve at half-maximal effect
Outline: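 Luminescent CellTiter-Glo read-out, 30 min at room temperature, gauged cytotoxicity in p53RE-bla cells exposed 16 h at 37 C to DMSO-dissolved compounds with metabolic activation by human liver microsomes and NADPH, each 0.5 mg/mL final.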

[8] = p53 small molecule agonists, cell-based qHTS assay with rat liver microsomes: qHTS cell viability counter screen (AID 1963580); also: nearly all actives have a fitted effect of over 45% in size; also: potency is read from the fitted curve at half-maximal effect
Outline: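 p53RE-bla HCT-116 cells (4,000/well) rested 5 h at 37 C, then given Tox21 compounds in DMSO with rat liver microsomes (0.5 mg/mL final) plus NADPH (0.5 mg/mL final) for 16 h at 37 C. Viability read by CellTiter-Glo luminescence after 30 min at room temperature.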

[9] = p53 small molecule agonists, cell-based qHTS assay: qHTS cell viability counter screen (AID 1963581); also: nearly all actives have a fitted effect of over 45% in size; also: potency is read from the fitted curve at half-maximal effect
Outline: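 Compounds are pinned onto HCT-116 p53RE-bla cells and left 16 h at 37 C. Following the reporter FRET read, ATP is quantified by CellTiter-Glo luminescence after 30 min at room temperature.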

[10] = p53 small molecule agonists, cell-based qHTS assay (AID 1963582; active = well fitted activation curve with a large enough effect in the signal ratio in the repeat runs, not every such curve was filed as active; the % refers to the signal ratio)
Outline: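 Agonist activity was scored from beta-lactamase FRET fluorescence in p53RE-bla cells treated 16 h at 37 C with compounds in DMSO, substrate incubation being 2 h at room temperature.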

[11] = molecular target: 5-hydroxytryptamine receptor 2A (Homo sapiens) (UniProt P28223); experiment: 5-hydroxytryptamine receptor 2A (HTR2A) small molecule antagonists, cell-based qHTS assay (AID 1963586); also: nearly all actives have a fitted effect of over 45% in size; also: potency is read from the fitted curve at half-maximal effect
Sequence of 5-hydroxytryptamine receptor 2A (Homo sapiens) (P28223 whole entry, looked up): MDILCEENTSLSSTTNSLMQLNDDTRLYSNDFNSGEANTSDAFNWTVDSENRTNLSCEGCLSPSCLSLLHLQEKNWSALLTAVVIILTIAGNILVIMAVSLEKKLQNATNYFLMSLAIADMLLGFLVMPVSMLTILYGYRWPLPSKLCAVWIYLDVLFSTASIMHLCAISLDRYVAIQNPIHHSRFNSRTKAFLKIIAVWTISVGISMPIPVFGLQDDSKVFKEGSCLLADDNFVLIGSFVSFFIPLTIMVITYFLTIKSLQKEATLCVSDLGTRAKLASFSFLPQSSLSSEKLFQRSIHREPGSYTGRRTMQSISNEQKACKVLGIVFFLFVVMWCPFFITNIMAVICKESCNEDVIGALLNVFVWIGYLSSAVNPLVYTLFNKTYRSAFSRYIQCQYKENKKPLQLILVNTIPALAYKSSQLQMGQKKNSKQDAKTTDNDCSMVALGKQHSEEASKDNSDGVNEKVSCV
Outline: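 Antagonist-mode intracellular calcium assay: DOI (4 nM) added after 5 min compound pre-incubation at room temperature to dye-loaded HTR2A-CHO cells. Fluorescence followed for 3 min, sampled every second.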

[12] = molecular target: 5-hydroxytryptamine receptor 2A (Homo sapiens) (UniProt P28223); experiment: 5-hydroxytryptamine receptor 2A (HTR2A) small molecule agonists, cell-based qHTS assay (AID 1963587); also: nearly all actives have a fitted effect of over 30% in size
Outline: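 HTR2A-CHO cells, plated 18 h at 37 C/5% CO2, dye-loaded 1 h at 37 C; compounds in DMSO added by pin tool (agonist mode). Intracellular calcium flux read as kinetic fluorescence on FDSS over 2 min at 1 s intervals.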

[13] = molecular target: Muscarinic acetylcholine receptor M1 (Homo sapiens) (UniProt P11229); experiment: Cholinergic receptor muscarinic 1 (CHRM1) small molecule antagonists, cell-based qHTS assay (AID 1963588); also: nearly all actives have a fitted effect of over 40% in size; also: potency is read from the fitted curve at half-maximal effect
Sequence of Muscarinic acetylcholine receptor M1 (Homo sapiens) (P11229 whole entry, looked up): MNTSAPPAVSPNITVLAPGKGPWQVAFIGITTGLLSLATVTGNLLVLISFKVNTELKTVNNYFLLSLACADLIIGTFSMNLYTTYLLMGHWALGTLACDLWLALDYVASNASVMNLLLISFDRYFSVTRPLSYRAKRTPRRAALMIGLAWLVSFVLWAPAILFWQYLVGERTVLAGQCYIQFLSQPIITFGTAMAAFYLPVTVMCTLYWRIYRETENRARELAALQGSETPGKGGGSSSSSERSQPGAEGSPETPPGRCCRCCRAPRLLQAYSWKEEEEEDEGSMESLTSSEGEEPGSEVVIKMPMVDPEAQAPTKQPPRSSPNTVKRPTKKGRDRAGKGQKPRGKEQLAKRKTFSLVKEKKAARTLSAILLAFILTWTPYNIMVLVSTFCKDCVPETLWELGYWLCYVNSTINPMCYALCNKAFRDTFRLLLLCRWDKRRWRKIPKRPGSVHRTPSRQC
Outline: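 CHRM1-CHO calcium-flux assay, antagonist mode. Cells were seeded 18 h, dye-loaded 1 h at 37 C and given compound for 5 min at RT, then acetylcholine was added at 50nM. FDSS fluorescence was read 3 min; 15 concentrations, three runs.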

[14] = molecular target: Muscarinic acetylcholine receptor M1 (Homo sapiens) (UniProt P11229); experiment: Cholinergic receptor muscarinic 1 (CHRM1) small molecule agonists, cell-based qHTS assay (AID 1963589); also: nearly all actives have a fitted effect of over 35% in size
Outline: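 Stable CHRM1-CHO cells (human receptor) were incubated 18 h, dye-loaded for 1 h at 37 C and exposed to test compounds for agonist activity, with calcium-dependent fluorescence followed kinetically.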

[15] = cAMP Responsive Elements (CRE) small molecule antagonists, cell-based qHTS assay (AID 1963591; active = well fitted inhibition curve with a large enough effect in the signal ratio in the repeat runs, not every such curve was filed as active; the % refers to the signal ratio)
Outline: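 qHTS in CRE-bla HEK 293T cells: compound in DMSO, then 0.25 uM NKH477 (final), 3 h at 37 °C/5% CO2; beta-lactamase FRET read-out after 2 h substrate incubation.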

[16] = molecular target: Beta-2 adrenergic receptor (Homo sapiens) (UniProt P07550); experiment: Adrenergic beta2 receptor (ADRB2) small molecule antagonists, cell-based qHTS assay (AID 1963592); also: nearly all actives have a fitted effect of over 50% in size; also: potency is read from the fitted curve at half-maximal effect
Sequence of Beta-2 adrenergic receptor (Homo sapiens) (P07550 whole entry, looked up): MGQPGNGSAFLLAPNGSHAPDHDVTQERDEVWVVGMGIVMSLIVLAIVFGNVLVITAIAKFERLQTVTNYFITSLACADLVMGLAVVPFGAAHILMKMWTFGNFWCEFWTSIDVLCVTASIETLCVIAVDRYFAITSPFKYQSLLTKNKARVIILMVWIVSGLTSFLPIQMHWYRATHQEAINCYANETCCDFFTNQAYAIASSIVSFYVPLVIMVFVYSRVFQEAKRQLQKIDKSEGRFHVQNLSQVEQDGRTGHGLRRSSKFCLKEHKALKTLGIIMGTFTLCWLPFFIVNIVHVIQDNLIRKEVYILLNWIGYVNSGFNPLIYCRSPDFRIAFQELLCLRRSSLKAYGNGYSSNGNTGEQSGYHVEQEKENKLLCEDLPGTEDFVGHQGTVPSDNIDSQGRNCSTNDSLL
Outline: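 Cells (CHO, stable ADRB2 overexpression) incubated 18-20hr at 37C; compounds added from DMSO; agonist mix (1nM isoproterenol, 100uM IBMX, 25uM Ro-20-1724) added; 0.5hr RT; d2-cAMP and anti-cAMP-cryptate added; 1hr RT; 665/615 nm read.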

[17] = molecular target: Beta-2 adrenergic receptor (Homo sapiens) (UniProt P07550); experiment: Adrenergic beta2 receptor (ADRB2) small molecule agonists, cell-based qHTS assay (AID 1963593); also: potency is read from the fitted curve at half-maximal effect;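 as to activation: CHO cells stably overexpressing human ADRB2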
Outline: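 CHO cells stably over-expressing ADRB2 were plated overnight at 37C, then dosed with compounds plus a stimulation mix containing 100uM IBMX and 25uM Ro-20-1724 for 0.5hr at room temperature. cAMP was measured by HTRF competition, 1hr.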

[18] = molecular target: D(2) dopamine receptor (Homo sapiens) (UniProt P14416); experiment: Dopamine D2 receptor (DRD2) small molecule agonists, cell-based qHTS assay (AID 1963594); also: nearly all actives have a fitted effect of over 35% in size
Sequence of D(2) dopamine receptor (Homo sapiens) (P14416 whole entry, looked up): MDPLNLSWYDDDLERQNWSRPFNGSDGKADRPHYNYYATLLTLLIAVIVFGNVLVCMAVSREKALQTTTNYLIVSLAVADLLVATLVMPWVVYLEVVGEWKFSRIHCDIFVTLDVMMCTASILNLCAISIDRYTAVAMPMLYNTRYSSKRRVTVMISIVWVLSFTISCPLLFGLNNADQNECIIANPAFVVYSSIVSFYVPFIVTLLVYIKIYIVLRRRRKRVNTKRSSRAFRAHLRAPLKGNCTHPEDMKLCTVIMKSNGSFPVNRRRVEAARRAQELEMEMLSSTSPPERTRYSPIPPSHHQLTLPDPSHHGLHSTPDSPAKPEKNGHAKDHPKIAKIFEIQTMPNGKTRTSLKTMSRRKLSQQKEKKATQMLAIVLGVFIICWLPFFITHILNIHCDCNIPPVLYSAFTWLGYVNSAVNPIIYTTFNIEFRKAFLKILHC
Outline: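 HEK293 cells stably expressing DRD2 were cultured 24 h at 37 C, then given Ro20-1724 (0.1 mM final) and compounds for 10 min at room temperature. NKH477 (200nM) was then added for 30 min. cAMP was read by HTRF.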

[19] = molecular target: D(2) dopamine receptor (Homo sapiens) (UniProt P14416); experiment: Dopamine D2 receptor (DRD2) small molecule antagonists, cell-based qHTS assay (AID 1963595; active = well fitted inhibition curve with a large enough effect in the signal ratio in the repeat runs, with a control signal flat; the % refers to the signal ratio)
Outline: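 HEK293 cells stably expressing DRD2 were preincubated with 0.1 mM Ro20-1724, then with compound for 10 min at room temperature. Cells were stimulated with 200 nM NKH477 plus 12 nM quinpirole for 30 min, and cAMP was read by HTRF.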

[20] = cAMP Responsive Elements (CRE) small molecule agonists, cell-based qHTS assay (AID 1963590)
Outline: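 FRET-based beta-lactamase readout (LiveBLAzer B/G, 2 h RT) quantified CRE activation in HEK 293T CRE-bla cells after 3 h treatment with DMSO-dissolved compounds.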

Measured: Potency

CC1=CC(=O)c2ccccc2C1=O
active: [1] 27.3 µM and 26.6 µM
40.8 µM (active) and inactive: [9]
not listed: [20]
inactive: all other assays above

CC(=O)OCCOCCOCCOC(C)=O
53.8 µM (active) and inactive: [17]
not listed: [11]
inactive: all other assays above

Clc1nc(Cl)c(Cl)c(Cl)c1Cl
not listed: [12]
inactive: all other assays above

CC/C(=C(/CC)c1ccc(O)cc1)c1ccc(O)cc1
active: [1] 42.9 µM and 61.1 µM
not listed: [10] | [11] | [12] | [13] | [14] | [15] | [18] | [19]
inactive: all other assays above

CNC(=O)[C@H]1O[C@@H](n2cnc3c(NCc4cc(Cl)ccc4OCc4cc(C)no4)ncnc32)[C@H](O)[C@@H]1N
not listed: [12] | [17]
inactive: all other assays above

OCCOCCOCCOCCOCCO
not listed: [12]
inactive: all other assays above

c1coc(CNc2ncnc3nc[nH]c23)c1
not listed: [11] | [17]
inactive: all other assays above

O=CC1CC=CCC1 (stereo not drawn)
not listed: [11] | [17]
inactive: all other assays above

c1ccc(CCCc2ccncc2)cc1
not listed: [15] | [17] | [20]
inactive: all other assays above

CCCC(=O)C(C)=O
not listed: [10] | [17]
inactive: all other assays above

Clc1cccc(Cl)c1NC1=NCCN1
not listed: [10] | [11] | [12] | [13] | [14]
inactive: all other assays above

O=C(O)CSCC(=O)NC1CCSC1=O (stereo not drawn)
not listed: [14] | [19]
inactive: all other assays above

Oc1ccc(Cl)cc1Sc1cc(Cl)ccc1O
active: [1] 38.5 µM | [9] 18.2 µM and 17.8 µM
45.7 µM (active) and inactive: [8]
29.7 µM (active) and inactive: [11]
32.3 µM (active) and inactive: [7]
68.5 µM (active) and inactive: [16]
not listed: [10] | [12] | [15] | [20]
inactive: all other assays above

COc1ccccc1/C=C/C=O
not listed: [9] | [17]
inactive: all other assays above

CC(C)=CCCC(C)CC=O (stereo not drawn)
not listed: [11] | [12] | [13] | [14]
inactive: all other assays above

CCCC[O][Al]([O]CCCC)[O]CCCC
not listed: [10] | [17]
inactive: all other assays above

COc1ccc(Br)c(C)c1
not listed: [12]
inactive: all other assays above

COc1ccc(CCN2CCC(Nc3nc4ccccc4n3Cc3ccc(F)cc3)CC2)cc1
inactive: [2] | [3] | [4] | [5] | [6] | [10] | [18]
14.8 µM (active) and inactive: [7]
active: [1] 11.1 µM and 23.7 µM | [9] 13.2 µM
26.3 µM (active) and inactive: [8]
55.7 µM (active) and inactive: [16]

CCOC(=O)c1ccc(C)cc1
not listed: [13] | [19]
inactive: all other assays above

O=c1[nH]cnc2c1ncn2[C@@H]1O[C@H](CO)[C@@H](O)[C@H]1O
not listed: [12] | [14]
inactive: all other assays above

CCC(C)(C)C1CCCCC1OC(C)=O (stereo not drawn)
not listed: [13] | [17]
inactive: all other assays above

N=C(N)c1ccc2cc(OC(=O)c3ccc(N=C(N)N)cc3)ccc2c1
not listed: [13] | [19]
inactive: all other assays above

O
not listed: [11] | [12] | [13] | [14] | [18] | [19]
inactive: all other assays above

NCCOCCN
not listed: [10] | [17]
inactive: all other assays above

OCCOCCN1CCN(C2=Nc3ccccc3Sc3ccccc32)CC1
not listed: [11] | [12] | [13] | [14] | [15] | [17] | [20]
inactive: all other assays above

O=C(c1ccc(OCCN2CCCCC2)cc1)c1c(-c2ccc(O)cc2)sc2cc(O)ccc12
active: [1] 34.4 µM and 30.6 µM
36.4 µM (active) and inactive: [9]
45.8 µM (active) and inactive: [7]
not listed: [11] | [12] | [13] | [14] | [15] | [20]
inactive: all other assays above

CC(C)C(=O)c1ccccc1
not listed: [12] | [14] | [17]
inactive: all other assays above

Nc1ccc([N+](=O)[O-])c(C(F)(F)F)c1
not listed: [9] | [13] | [17]
inactive: all other assays above

CCCO[Si](OCCC)(OCCC)OCCC
not listed: [8] | [11]
inactive: all other assays above

O=Cc1ccccc1C=O
61.1 µM (active) and inactive: [1]
42.1 µM (active) and inactive: [13]
active: [17] 43.3 µM
not listed: [5] | [6] | [10] | [20]
inactive: all other assays above
